High-throughput results: PubChem BioAssay, several laboratories
DUSP3 inh = inhibitors of human VHR1 phosphatase (DUSP3) | P51452 | recombinant VHR phosphatase, pNPP absorbance | inhibition, % at 13.3 µM | hit rate 0.52% among 290,000 | AID 1654; in the data active = inhibition above about 50%
Target sequence (P51452 whole entry, looked up): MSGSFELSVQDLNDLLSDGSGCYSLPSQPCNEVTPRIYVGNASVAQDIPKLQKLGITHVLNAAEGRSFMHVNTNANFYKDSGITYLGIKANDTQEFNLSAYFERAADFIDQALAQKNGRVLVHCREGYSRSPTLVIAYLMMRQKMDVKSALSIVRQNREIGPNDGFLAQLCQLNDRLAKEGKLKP
PrPC surface inh = reduces human prion protein on the cell surface | cell surface PrPC, TR-FRET read-out | P04156 | inhibition, % at 13.8 µM | hit rate 0.43% among 370,000; in the data active = inhibition above about 24%; also: 0% = median of the test wells and 100% = reference compound wells
PfHsp40 yeast = compounds rescuing yeast from Plasmodium falciparum HSP40 toxicity | S. cerevisiae expressing PfHsp40, growth rescue, ATP luminescence | growth rescue, % at 12.5 µM | hit rate 0.68% among 340,000 | AID 504582; in the data active = growth rescue above about 28%, passing the limit was not always enough; inconclusive = no clear call, values can overlap the other calls;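 also: yeast W303a lacking pdr1 and pdr3 grown in galactose medium; growth measured after three days at 30 °C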
BJeLR lethal = BJeLR cell viability loss. BJeLR (HRASV12) viability, CellTiter-Glo ATP luminescence, 48 h. inhibition, % (concentration not given with the values). hit rate 0.17% among 300,000. AID 1554; in the data active = inhibition above about 50%; inconclusive = no clear call, values can overlap the other calls
MazF activator = increases E. coli MazEF RNase cleavage of RNA. FAM/BHQ RNA-DNA oligo cleavage fluorescence, 5 h. activation, % at 20 µM. hit rate 0.32% among 350,000; in the data active = activation above about 50%
Target sequence (P0AE70 whole entry, looked up): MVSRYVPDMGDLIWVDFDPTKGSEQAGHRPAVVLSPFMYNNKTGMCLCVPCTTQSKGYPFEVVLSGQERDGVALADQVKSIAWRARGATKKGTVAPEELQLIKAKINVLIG
PrP UTR inh = suppresses PrP 5' UTR mRNA reporter expression; AID 488862; inhibition, % (concentration not given with the values); cell-based PrP 5' UTR mRNA reporter, plate reader; hit rate 0.35% among 340,000; in the data active = inhibition above about 52%; also: 0 = median of the neutral control wells
* = called active by the depositor; ? = inconclusive; . = no result shown. Rows were chosen to be rich in hits. Some 2.1% of all compounds tested hit in one or more screens of this group.

SMILES	DUSP3 inh	PrPC surface inh	PfHsp40 yeast	BJeLR lethal	MazF activator	PrP UTR inh
CCc1cccc(CC)c1NC(=O)C1SC(=Nc2ccccc2C)C(c2nc3ccccc3s2)=C1N (configuration not stated)	17.5	24.5*	12.4	-5.9	0.5	-8.3
CCCC(=O)Nc1c2c(nc3ccccc13)N(c1ccccc1)CC2	16.0	.	0.2	1.6	3.7	-0.4
O=c1oc(/C=C/c2ccco2)nc2sc3c(c12)CCC3	18.9	1.0	-0.4	3.8	141.1*	-42.2
CCS(=O)(=O)N1CCCC(C(=O)Oc2ccc(Br)cc2)C1 (configuration not stated)	21.9	0.1	0.4	5.3	-16.7	5.4
O=C(Nc1cc(S(=O)(=O)N2CCOCC2)ccc1N1CCOCC1)c1cccs1	.	1.2	-1.0	.	1.6	-11.9
COc1ccc(C2CC(=O)Oc3cc(OC)c(OC)c(OC)c32)cc1 (configuration not stated)	.	-2.3	-0.1	.	-0.9	-10.9
CC(C)[C@H](NC(=O)N1CCn2c1nc1ccccc12)C(=O)NCc1ccc(F)cc1	11.4	0.0	1.1	-12.4	-1.9	-1.0
O=C(OCCNc1ccc(C(F)(F)F)cc1[N+](=O)[O-])c1cc2ccccc2oc1=O	13.1	4.9	-1.5	0.0	250.9*	-18.3
O=[N+]([O-])c1ccc(NN=C(c2ccccc2)c2ccccc2)nc1	.	-6.5	54.8*	.	-12.4	-20.7
CCOC(=O)[C@H]1[C@H]2COc3ccc(Br)cc3[C@H]2N2C(=O)CN(Cc3ccc(C)cc3)C(=O)[C@@]12C	.	3.7	0.4	.	161.5*	-11.3
CCCCCN(C(=O)CCC(=O)OCC(=O)NCCc1ccccc1)c1c(N)n(CCCC)c(=O)[nH]c1=O	.	-3.0	.	.	0.3	.
COc1ccccc1C1CCN(C(=O)c2cnn(-c3ccccc3)c2C)CC1	9.6	-0.8	1.1	3.1	-0.2	0.3
COC(=O)c1c(NC(=O)C(C)(C)C)csc1C	-0.3	-2.5	37.6*	3.0	6.0	-10.4
C=CCC[C@H](Cc1ccc(F)cc1)C(=O)OC[C@H](Cc1c[nH]c2ccccc12)NC(=O)[C@@H](CC=C)CC(=O)NCCO	.	3.0	46.7*	.	3.7	-35.3
O=C(Nc1cccc(-c2csc(Nc3ccccc3)n2)c1)c1ccccc1	26.3	8.3	73.0*	-7.4	18.2	-21.3
COc1cccc(OC)c1C(=O)Nc1ccc(NC(=O)c2ccco2)cc1	24.9	-3.9	0.5	0.9	10.4	-30.6
CC(=O)N1CCN(C(=O)CCNS(=O)(=O)c2ccccc2)CC1	.	-4.0	0.4	.	1.0	.
CCCCCCCCNS(=O)(=O)CC1NCc2ccc(C)cc21 (configuration not stated)	.	1.6	.	.	.	.
CCOc1ccccc1CN1CCNC(=O)C1CC(=O)NC1CCCCCC1 (configuration not stated)	-3.6	1.7	1.8	7.1	-3.2	-2.5
Cc1cccc(Nc2nc(Cl)ncc2F)c1C	59.7*	7.5	?	6.5	-0.6	-15.2
Cc1ccc(S(=O)(=O)N[C@H](C(=O)N2CCC(C(=O)N[C@H](C(=O)O)c3ccccc3)CC2)C(C)C)cc1	28.8	3.9	-1.7	10.6	-4.2	-15.9
O=C1N(c2ccc(Cl)cc2)C(c2ccccc2)N2CCCN12 (configuration not stated)	13.3	3.1	1.2	-11.9	-3.3	-7.2
N/C(Cc1cccc2ccccc12)=N\OC(=O)c1ccc(Br)o1	-2.9	-4.0	.	.	.	.
CC1=CC(c2ccccc2)n2nc(N3C(=O)C4CC=CCC4C3=O)nc2N1 (configuration not stated)	57.4*	-3.1	-0.8	2.7	3.5	-49.8
Cc1ccc(NC(=O)c2cc(N3C(=O)CCC3=O)ccc2N2CCOCC2)cc1	-1.3	0.8	-0.2	-10.0	4.5	-21.3
Cc1ccc(-n2c(C)cc(/C=N/Nc3ccc([N+](=O)[O-])cn3)c2C)cc1	20.0	-2.5	0.6	3.8	15.8	-18.4
Fc1cccc(Cl)c1Cn1ncc2ccccc21	53.0*	-6.0	-0.7	1.6	-1.9	-22.7
Oc1ccccc1N=Nc1ccccc1O	7.7	-13.6	31.8*	42.3	11.4	37.4
CCOC(=O)/C(C#N)=N/Nc1ccccc1OC	-4.7	1.5	0.2	-9.9	64.6*	21.1
CC1=NN(CCC#N)C(=O)/C1=C/c1ccc(N(C)C)cc1	59.8*	-4.2	0.6	8.3	-51.8	-12.8
